SMILES strings stand for the structures. “And” between values parts separate entries of the source, which are not always exact repeats. Equal entries are not always repeated. Among all 340,000 compounds or so, about 12,000 (3.5%) were called active. A call without a number means that no potency is given here. Roughly 18% stayed inconclusive and do not appear here. The sample holds actives, similar compounds and a random draw of the others, so the mix is not that of the screen. Calls follow the shape of the dose curve; as a rule, active = well fitted inhibition curve with a large enough effect; inconclusive = small, poorly fitted or top-dose-only effect, or another doubt; inactive = no such curve, though single readings can be large or run the other way. Some compounds were tested as several samples or in several runs, with calls that do not always agree.
Potency is read from the fitted curve at half-maximal effect.

The experiment can be described thus: qHTS Assay for Inhibitors of Hepatitis C Virus (HCV). The note with it: Huh7.5.1 HCVcc-Cre infection, luciferase reporter, 44 h; series mostly up to 41.8 µM. Put shortly:
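Cells seeded at 1,000/well and cultured 4 h, then compounds added followed by HCVcc-Cre virus (~0.5 moi). After 44 h further culture, luciferase substrate was added, plates held 15 min at room temperature, and luminescence read for 15 sec.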
`COc1ccc(C(=O)O)cc1S(=O)(=O)NC1CCN(Cc2ccccc2)CC1`: the Potency result was “inactive”.

On to `NS(=O)(=O)c1cccnc1Nc1cccc(Cl)c1`, for which the Potency result is “inactive”.

On to `Cc1cccc(NC(=O)Nc2nnc(-c3ccccc3)o2)c1`, for which the Potency entry is “inactive”.

Take `O=c1nc(NO)ccn1C1CCCO1` (stereo not drawn): the Potency result is “inactive”.

`CCN(CC)S(=O)(=O)c1ccc(Cl)c(C(=O)NC(C)C(c2cccs2)N2CCCC2)c1` (stereo not drawn): the Potency was 14.1 µM (active).

Regarding `O=C(CNC(=O)c1ccco1)NNC(=O)c1ccc(Br)cc1`, the Potency result was “inactive”.

With `CN(C)CCCN(C(=O)c1ccc(S(=O)(=O)N2CCCCCC2)cc1)c1nc2cc3c(cc2s1)OCCO3`, the Potency result was “inactive”.

Turning to `O=C(NCC1CCCCC1)NCC1CCCCC1`, the Potency result is “inactive”.

Regarding `CC(=O)CSc1nc(CCc2ccccc2)c(C#N)c(=O)[nH]1`, the Potency result is “inactive”.

As for `O=c1[nH]c(CSc2ncc(-c3ccc(F)cc3)n2Cc2ccco2)nc2ccccc12`, the Potency was 25.1 µM (active).

`COc1cccc(NC(=O)CS(=O)(=O)c2cn(CC(=O)N3CCOCC3)c3ccccc23)c1`: the Potency entry is “inactive”.

For the molecule `COc1ccccc1NC(=O)CSc1nnc(Cn2nnc(-c3ccccc3)n2)n1-c1ccccc1`, the Potency is 31.6 µM (active).

Regarding `Cn1c(-c2ccc(F)cc2)cc2onc(-c3ccccc3Cl)c2c1=O`, the Potency entry was “inactive”.

With `Cc1cc(C)c2nc(N3CCCC3)c(C#N)cc2c1`, the Potency result is “inactive”.

Consider `O=C(Nc1cccc2c1CCCC2)c1ccc(F)cc1`, for which the Potency entry was “inactive”.

Regarding `Cc1ccc(Nc2nc(N)nc(CN3CCN(Cc4ccccc4)CC3)n2)cc1Cl`, the Potency entry was “inactive”.

As to `CC(C)(C)C(=O)COC(=O)c1cc(S(=O)(=O)N2CCCCC2)ccc1N1CCOCC1`, the Potency entry is “inactive”.

Turning to `O=C(C[C@@H]1C/C=C\CCC(=O)OC[C@@H]2CCCN2C1=O)NCCO`, the Potency entry was “inactive”.

Regarding `CCCCNC(=O)C(C)N(CCN(C)C)C(=O)CCCN1C(=O)NC(c2ccc(Cl)cc2)C(C(=O)OCc2ccccc2)=C1C` (stereo not drawn), the Potency was 11.2 µM (active).

`COc1ccccc1/C=C/C(=O)OCC(=O)NC1CCCCCC1`: the Potency entry was “inactive”.

With `CCOC(=O)[C@H]1[C@H]2COc3ccc(C)cc3[C@@H]2N2C(=O)CN(Cc3ccc(F)cc3)C(=O)[C@@]12C`, the Potency entry was “inactive”.

Regarding `CCN(CC)S(=O)(=O)c1ccc(N2CCOCC2)c(NC(=O)c2ccc(=O)n(C)n2)c1`, the Potency result was “inactive”.

Regarding `COc1cc(OC)cc(C(=O)NCC(=O)OCC(=O)NC(C)CCc2ccccc2)c1` (stereo not drawn), the Potency result was “inactive”.

`NC(=O)C1CCN(C(=O)c2cc(S(=O)(=O)N3CCN(c4ccccc4)CC3)ccc2Cl)CC1`: the Potency entry is “inactive”.

For `Cc1ccc(C)c(NC(=O)COC(=O)c2nn(C)c(=O)c3ccccc23)c1`, the Potency entry was “inactive”.

For `COCC(=O)N(C)[C@H]1C[C@H]2c3cc(Oc4ccccc4C)ccc3CCN2C(=O)[C@H]1[C@H](C)O`, the Potency result is “inactive”.

As to `COc1ccc2oc(N)nc2c1`, the Potency entry was “inactive”.

Turning to `Cn1c(=O)[nH]c(=O)c2c1nc(Br)n2CCCCSc1nc2ccccc2o1`, the Potency was 12.6 µM (active).

Turning to `O=C(CCCO)N/N=C/c1cc(Br)ccc1O`, the Potency entry was “inactive”.

On to `COC(=O)c1ccc(CNC(=O)Cn2cc(C)c(=O)[nH]c2=O)cc1`, for which the Potency entry was “inactive”.

Regarding `CO[C@@H]1[C@@H](OC(N)=O)[C@@H](O)C(Oc2ccc3c(O)c(NC(=O)c4ccc(O)c(CC=C(C)C)c4)c(=O)oc3c2C)OC1(C)C` (stereo partly drawn), the Potency result is “inactive”.

On to `COc1ccc(C(CNC(=O)c2ccc(NS(=O)(=O)c3ccc(F)c(C)c3)cc2)N(C)C)cc1` (stereo not drawn), for which the Potency result is “inactive”.

Consider `COc1ccc(Cl)cc1C(=O)NCC#N`, for which the Potency result was “inactive”.

On to `N=C1C(c2nc3ccccc3[nH]2)=C(O)CN1NC(=O)c1c[nH]c2ccccc12`, for which the Potency entry is “inactive”.

Take `COC1=CC(=O)OC(c2ccc(OC)cc2)C1` (stereo not drawn): the Potency entry is “inactive”.

As for `O=C(NCC(=O)N1CCCCCCC1)c1ccccc1Cl`, the Potency result was “inactive”.

On to `N#CC1(NC(=O)COC(=O)CSc2ccc(F)cc2)CCCCC1`, for which the Potency entry is “inactive”.

Consider `COc1ccc(CCNC(=O)C(=O)NCC2OCCN2S(=O)(=O)c2cccs2)cc1OC` (stereo not drawn), for which the Potency result is “inactive”.

`O=C(Nc1ccc2nc3n(c(=O)c2c1)CCCCC3)c1ccccc1Cl`: the Potency entry is “inactive”.

With `Cc1ccc2nc(-c3cccnc3)c(NC3CCCC3)n2c1`, the Potency entry was “inactive”.

Take `Cc1cc(NC(=O)C(C)N2C(=O)c3ccccc3S2(=O)=O)no1` (stereo not drawn): the Potency entry was “inactive”.

On to `CC(=NNC(=O)c1ccc2nc[nH]c2c1)c1ccc(Br)cc1`, for which the Potency result is “inactive”.

For the molecule `O=C1c2ccccc2C2=Nc3ccccc3SC(c3ccccc3F)C12` (stereo not drawn), the Potency is 5.01 µM (active).

As to `CC(C)(C)OC(=O)N1CCC(C(=O)Nc2cccc(C(=O)NCCc3ccccc3)c2)CC1`, the Potency was 8.91 µM (active).

`O=C(COC(=O)Cc1ccccc1F)NCCc1ccccc1`: the Potency result is “inactive”.

On to `Cc1ccc(OCCNC(=O)CNC(=O)c2ccc(C)c(C)c2)cc1`, for which the Potency result was “inactive”.

Consider `O=C(COC(=O)CSc1ccccc1)Nc1ccc(F)cc1F`, for which the Potency result was “inactive”.

For `O=C1/C(=C/c2ccc3c(c2)OCO3)CCC/C1=C\c1ccc2c(c1)OCO2`, the Potency entry is “inactive”.

Consider `O=C(Nn1c(-c2ccccc2)nc2ccccc2c1=O)c1ccc([N+](=O)[O-])cc1`, for which the Potency entry was “inactive”.

Turning to `Cc1nc(-c2ccc(F)cc2)c(CC(=O)Nc2cc(S(=O)(=O)N3CCCCC3)ccc2C)s1`, the Potency result was “inactive”.

Consider `OCCCNc1nc(-c2ccccc2)c2cc(Cl)ccc2n1`, for which the Potency result is “inactive”.

On to `COc1ccccc1N(CC(=O)Nc1ccc(C)cc1Cl)S(=O)(=O)c1cccs1`, for which the Potency entry was “inactive”.

As for `Cc1nc2sc(C(=O)c3ccccc3)c(N)c2c2c1CCCC2`, the Potency was 25.1 µM (active).

Consider `CC(Nc1nc(C(F)(F)F)nc2ccccc12)c1cccs1` (stereo not drawn), for which the Potency is 10 µM (active).

For `O=C(NCCS(=O)(=O)NCc1ccc(Cl)cc1)c1ccccc1`, the activity change, negative = inhibition is 6.73% [at 8.37 µM] (inactive).

`CCOc1cc(N2CCOCC2)c(OCC)cc1NC(=O)c1cc(C)nc2ccccc12`: the Potency entry was “inactive”.

On to `CCOc1ccccc1C(=O)NCCCn1ccnc1`, for which the Potency entry is “inactive”.

For the molecule `COC1C(CO)OC(n2cnc3c(=S)nc(N)[nH]c32)C1O` (stereo not drawn), the Potency result was “inactive”.

In the case of `O=C(NCC1CCCCC1)c1cc(S(=O)(=O)N2CCCCC2)ccc1N1CCOCC1`, the Potency result is “inactive”.

With `COc1cc(CC(=O)NCc2cccs2)cc(OC)c1OC`, the Potency result is “inactive”.

Consider `Cc1occc1C(=O)Nc1cccc(S(=O)(=O)N2CCOCC2)c1`, for which the Potency result is “inactive”.

Regarding `COCCN(C(=O)CSCc1ccc(C)cc1)c1c(N)n(CC(C)C)c(=O)[nH]c1=O`, the Potency result is “inactive”.

On to `Cc1ccc2nc(Nc3ccccc3O)nc(-c3ccccc3)c2c1`, for which the Potency result was “inactive”.

With `CCOC(=O)C/C(C)=N\Nc1ccc([N+](=O)[O-])cc1[N+](=O)[O-]`, the Potency result is “inactive”.

For the molecule `Cc1noc(C)c1NC(=O)Nc1ccc2c(c1)C(=O)N([C@H](C)CO)C[C@H](C)[C@@H](CN(C)C(=O)Nc1ccc(C(F)(F)F)cc1)O2`, the Potency was 3.98 µM (active).

For `CC(C)(C)N(CC#CCC(O)(c1ccccc1)C1CCCC1)CCO` (stereo not drawn), the Potency result is “inactive”.

As for `O=C(OCCOc1ccccc1Cl)c1cc(S(=O)(=O)N2CCCCC2)ccc1N1CCOCC1`, the Potency was 2.51 µM (active).

As to `Cc1nn(-c2ccc([N+](=O)[O-])cc2)c(N)c1-c1ccccc1`, the Potency entry was “inactive”.

On to `Cc1cccc(C(=O)OCC(=O)NC(C)C2CC3CCC2C3)c1O` (stereo not drawn), for which the Potency entry is “inactive”.

On to `CCN(CC)S(=O)(=O)c1ccc(N(C)CCc2ccc(OC)c(OC)c2)nc1`, for which the Potency entry is “inactive”.

Take `COc1cc2c(cc1CNC[C@H]1O[C@@H](n3cnc(C(N)=O)n3)[C@H](O)[C@@H]1O)OCO2`: the Potency result is “inactive”.

As for `Cn1nc(-c2ccccc2)c2cc([N+](=O)[O-])ccc21`, the Potency was 12.6 µM (active).

Regarding `CCSc1nnc(NC(=O)c2ccc(C)cc2)s1`, the Potency entry is “inactive”.

Consider `CN1CCC(N(C)S(=O)(=O)c2ccc(NC(=O)c3cccc(C#N)c3)cc2)CC1`, for which the Potency result was “inactive”.

As to `O=C(NCCCN1CCOCC1)c1cn(-c2ccccc2)nc1-c1ccc(F)cc1`, the Potency result is “inactive”.

In the case of `COc1ccc(S(=O)(=O)N2CCCCC2)cc1NC(=O)c1cc([N+](=O)[O-])ccc1N1CCOCC1`, the Potency is 7.94 µM (active).

`CC(C)(C)OC(=O)C[C@@H]1C/C=C\C[C@@H](CC(=O)N[C@H](CO)Cc2ccccc2)C(=O)NC[C@@H](c2ccccc2)OC1=O`: the Potency entry was “inactive”.

Consider `CC(CNC(=O)Cn1cnc2c(OCc3ccccc3)ncnc21)c1ccccc1` (stereo not drawn), for which the Potency entry was “inactive”.

With `CCN(C(=O)COC(=O)c1c(C)nn(-c2ccccc2)c1Cl)c1c(N)n(Cc2ccccc2)c(=O)[nH]c1=O`, the Potency result was “inactive”.

On to `COc1ccc2nc(NC(=O)c3ccc(Br)s3)sc2c1`, for which the Potency entry was “inactive”.

As to `O=C(NCC1(N2CCCCC2)CCCCC1)c1cccc(S(=O)(=O)Nc2ccccc2Cl)c1`, the Potency entry was “inactive”.

For `O=C1COc2c1ccc(O)c2O`, the Potency entry was “inactive”.

On to `Cc1ccc2nc(-c3ccc(NC(=O)c4cccnc4)cc3)oc2c1`, for which the Potency was 10 µM (active).

Regarding `COc1cccc(CSc2nc3nc(C)cc(C)n3n2)c1`, the Potency entry is “inactive”.

Consider `Cc1ccc(Nc2nc(N3CCOCC3)nc(N3CCOCC3)n2)cc1Cl`, for which the Potency result was “inactive”.

Take `O=S(=O)(Nc1ncnc2sccc12)c1cccc(F)c1`: the Potency result was “inactive”.

As to `Cc1noc(C)c1NC(=O)Nc1cccc2c1O[C@H](CN(C)C(=O)Nc1ccccc1)[C@@H](C)CN([C@H](C)CO)C2=O`, the Potency result was “inactive”.

On to `Cn1c(-c2ccc(F)cc2)cnc1SCC(=O)NCc1ccco1`, for which the Potency entry is “inactive”.

For `CCC(C)(C)n1nnnc1C(c1cccs1)N1CCN(Cc2ccccc2)CC1` (stereo not drawn), the Potency result was “inactive”.

On to `COc1ccc(N=C2C=CC(=O)O2)cc1`, for which the Potency entry is “inactive”.

Regarding `CC(=O)c1ccc(S(=O)(=O)N2CCN(C(=O)/C=C/c3ccc4ccccc4n3)CC2)cc1`, the Potency entry was “inactive”.

For `CCN(CC)CCNC(=O)c1cc(S(C)(=O)=O)ccc1OC`, the Potency result was “inactive and 35.5 µM (active)”.

Take `CN(CC#CCC(c1ccccc1)c1ccccc1)C(C)(C)C`: the Potency was 10 µM (active).

As for `CCN(CC(=O)Nc1cc(Cl)ccc1C)C(=O)CSCc1ccccc1`, the Potency result is “inactive”.

Turning to `O=C(COC(=O)c1ccc(F)cc1)NCC1COc2ccccc2O1` (stereo not drawn), the Potency entry is “inactive”.

On to `Cc1cccc(NC(=O)c2ccc(COc3ccccc3[N+](=O)[O-])o2)n1`, for which the Potency is 25.1 µM (active).

As to `O=C(Nc1ccc(N2CCOCC2)cc1)c1ccc(-c2ccccc2[N+](=O)[O-])o1`, the Potency was 11.2 µM (active).

Consider `Cc1c(C)n2c(SCC(=O)N3CCCC3)nnc2[nH]c1=O`, for which the Potency entry was “inactive”.

Turning to `COc1ccc(CCNC(=O)c2ccccc2-c2ccccc2C(=O)O)cc1OC`, the Potency result was “inactive”.

Turning to `O=C(/C=C/c1ccccc1[N+](=O)[O-])NCC1CCCO1` (stereo not drawn), the Potency entry is “inactive”.

For the molecule `Cc1noc(C)c1NC(=O)Nc1cccc2c1O[C@H](CN(C)S(=O)(=O)c1c(C)noc1C)[C@@H](C)CN([C@H](C)CO)C2=O`, the Potency result was “inactive”.

For `Cc1ccc(S(=O)(=O)CC(=O)Nc2sc(C)c(C)c2C(N)=O)cc1`, the Potency result is “inactive”.

On to `COc1cccc(NC(=O)CN(C)C(=O)CSC(=S)N2CCCC2)c1`, for which the activity change, negative = inhibition was 7.26% [at 8.37 µM] (inactive).

For the origin of these results see PubChem BioAssay AID651820 (National Center for Advancing Translational Sciences (NCATS), 2012).
